Several values for one entry are separate records, joined by “and”; a condition that tells them apart may be missing. Equal values may be shown once. Among all 5,500 compounds or so, about 2,000 (36%) were called active. About 18% were inconclusive and are not listed. No stated cut-off is given here; in the data, active means normalized growth mostly below about 0.91 (no sharp cut-off); inconclusive means no clear call, values can overlap the other calls; inactive means mostly above about 0.92. The list shows a part of the results.
Experiment: chemical genetic growth profiling, strain panel (AID 1159580);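 further: tested at 20 µM; growth read once vehicle control cultures reached saturation at 30 °C; 1 = growth at the plate median or of vehicle wells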
Details: S. cerevisiae deletion strains, growth OD
[1] = locus YHR030C, strain SLT2, stronger effect = lower value
[2] = locus YHR079C, strain IRE1, stronger effect = lower value
[3] = locus YJL095W, strain BCK1, stronger effect = lower value
[4] = locus YJR066W, strain TOR1, stronger effect = lower value
[5] = locus YLR113W, strain HOG1, stronger effect = lower value
[6] = locus YMR263W, strain SAP30, stronger effect = lower value
[7] = locus YMR307W, strain GAS1, stronger effect = lower value
[8] = locus YNL183C, strain NPR1, stronger effect = lower value
[9] = locus YOR231W, strain MKK1, stronger effect = lower value
[10] = locus YPL241C, strain CIN2, stronger effect = lower value
[11] = locus YPL256C, strain CLN2, stronger effect = lower value

Measured: normalized growth

NCCCNCCCCNCCCN
inactive: locus YAL040C, strain CLN3, stronger effect = lower value 0.997 | locus YCL061C, strain MRC1 (second series), stronger effect = lower value 1.01 | locus YDR363W, strain ESC2, stronger effect = lower value 1.02 | locus YER002W, strain NOP16, stronger effect = lower value 1.02 | locus YGR078C, strain PAC10, stronger effect = lower value 1.01 | [1] 1.01 | [2] 0.994 | [3] 0.98 | [4] 0.925 | [5] 0.975 | [6] 0.995 | [7] 1.01 | locus YNL128W, strain TEP1, stronger effect = lower value 0.962 | locus YNL175C, strain NOP13, stronger effect = lower value 0.978 | [8] 0.93 | locus YNL197C, strain WHI3, stronger effect = lower value 0.992 | locus YNL224C, strain SQS1, stronger effect = lower value 0.986 | locus YOR083W, strain WHI5 (second series), stronger effect = lower value 0.994 | [9] 0.999 | [10] 1 | [11] 1.02

CC(C)=CC1C(C(=O)O)C1(C)C (stereo not given)
inactive: locus YAL013W, strain DEP1, stronger effect = lower value 0.988 | locus YAL021C, strain ccr4, stronger effect = lower value 0.989 | locus YAL026C, strain drs2, stronger effect = lower value 0.962 | locus YAL030W, strain snc1, stronger effect = lower value 0.976 | locus YBL061C, strain skt5, stronger effect = lower value 0.963 | locus YBR009C, strain hhf1, stronger effect = lower value 0.939 | locus YBR021W, strain FUR4, stronger effect = lower value 1.03 | locus YBR023C, strain chs3, stronger effect = lower value 0.966 | locus YBR171W, strain sec66, stronger effect = lower value 0.96 | locus YBR229C, strain ROT2, stronger effect = lower value 0.996 | locus YBR231C, strain swc5, stronger effect = lower value 0.985 | locus YBR279W, strain paf1, stronger effect = lower value 0.976 | locus YCL011C, strain gbp2, stronger effect = lower value 0.962 | locus YCL016C, strain dcc1, stronger effect = lower value 0.987 | locus YCL029C, strain bik1, stronger effect = lower value 0.981 | locus YCL061C, strain MRC1, stronger effect = lower value 0.987 | locus YCL069W, strain vba3, stronger effect = lower value 0.972 | locus YCR088W, strain abp1, stronger effect = lower value 0.983 | locus YDL005C, strain med2, stronger effect = lower value 0.976 | locus YDL035C, strain GPR1, stronger effect = lower value 0.998 | locus YDL040C, strain nat1, stronger effect = lower value 0.965 | locus YDL074C, strain BRE1, stronger effect = lower value 1.01 | locus YDL101C, strain DUN1, stronger effect = lower value 1.02 | locus YDL185W, strain tfp1, stronger effect = lower value 0.954 | locus YDL192W, strain arf1, stronger effect = lower value 0.966 | locus YDR001C, strain nth1, stronger effect = lower value 0.962 | locus YDR069C, strain doa4, stronger effect = lower value 0.967 | locus YDR101C, strain arx1, stronger effect = lower value 0.979 | locus YDR137W, strain rgp1, stronger effect = lower value 0.97 | locus YDR150W, strain NUM1, stronger effect = lower value 0.983 | locus YDR159W, strain sac3, stronger effect = lower value 0.959 | locus YDR162C, strain NBP2, stronger effect = lower value 1.08 | locus YDR195W, strain ref2 0.997 | locus YDR297W, strain sur2, stronger effect = lower value 0.979 | locus YDR318W, strain mcm21, stronger effect = lower value 0.977 | locus YDR334W, strain swr1, stronger effect = lower value 0.976 | locus YDR335W, strain msn5, stronger effect = lower value 0.977 | locus YDR388W, stronger effect = lower value 0.98 | locus YDR392W, strain spt3, stronger effect = lower value 0.883 | locus YDR502C, strain sam2, stronger effect = lower value 1.01 | locus YEL003W, strain gim4, stronger effect = lower value 0.971 | locus YEL037C, strain rad23, stronger effect = lower value 0.966 | locus YEL061C, strain CIN8 (second series), stronger effect = lower value 0.967 | locus YEL061C, strain CIN8, stronger effect = lower value 0.996 | locus YER015W, strain faa2, stronger effect = lower value 0.983 | locus YER016W, strain bim1, stronger effect = lower value 0.982 | locus YER110C, stronger effect = lower value 0.951 | locus YER111C, strain swi4, stronger effect = lower value 0.972 | locus YER155C, strain BEM2 (second series), stronger effect = lower value 0.972 | locus YER155C, strain BEM2, stronger effect = lower value 0.999 | locus YER167W, strain BCK2, stronger effect = lower value 0.997 | locus YFR010W, strain ubp6, stronger effect = lower value 0.972 | locus YGL078C, strain dbp3, stronger effect = lower value 0.991 | locus YGL086W, strain mad1, stronger effect = lower value 0.967 | locus YGL167C, strain pmr1, stronger effect = lower value 0.969 | locus YGL173C, strain kem1, stronger effect = lower value 0.959 | locus YGL227W, strain vid30, stronger effect = lower value 0.968 | locus YGL240W, strain doc1, stronger effect = lower value 0.974 | locus YGL248W, strain PDE1, stronger effect = lower value 1.04 | locus YGL253W, strain hxk2, stronger effect = lower value 0.993 | locus YGR135W, strain pre9, stronger effect = lower value 1 | locus YGR229C, strain SMI1, stronger effect = lower value 1.05 | locus YGR252W, strain gcn5, stronger effect = lower value 1.15 | locus YHR013C, strain ard1, stronger effect = lower value 0.956 | locus YHR027C, strain rpn1, stronger effect = lower value 0.973 | [1] 0.992 and 0.957 | locus YHR079C, strain IRE1 (second series), stronger effect = lower value 0.988 | [2] 0.957 | locus YHR094C, strain hxt1, stronger effect = lower value 0.968 | locus YHR129C, strain ARP1, stronger effect = lower value 0.997 | locus YHR142W, strain chs7, stronger effect = lower value 1.02 | locus YHR200W, strain rpn10, stronger effect = lower value 0.979 | locus YIL066C, strain RNR3, stronger effect = lower value 1.02 | locus YIL073C, strain SPO22, stronger effect = lower value 0.967 | locus YIL125W, strain kgd1, stronger effect = lower value 0.98 | locus YIR030C, strain dcg1, stronger effect = lower value 0.979 | locus YJL092W, strain hpr5, stronger effect = lower value 0.985 | locus YJL095W, strain BCK1 (second series), stronger effect = lower value 0.985 | [3] 1.08 and 0.996 | locus YJL115W, strain asf1, stronger effect = lower value 0.975 | locus YJL129C, strain trk1, stronger effect = lower value 0.981 | locus YJL134W, strain LCB3, stronger effect = lower value 0.99 | locus YJL154C, strain vps35, stronger effect = lower value 0.96 | locus YJL164C, strain tpk1, stronger effect = lower value 1.01 | locus YJL166W, strain qcr8, stronger effect = lower value 0.979 | locus YJL168C, strain set2, stronger effect = lower value 0.991 | locus YJL187C, strain SWE1 (second series), stronger effect = lower value 1.04 | locus YJL187C, strain SWE1, stronger effect = lower value 0.972 | locus YJR043C, strain POL32, stronger effect = lower value 1.04 | [4] 0.905 | locus YKL009W, strain mrt4, stronger effect = lower value 0.963 | locus YKL068W, stronger effect = lower value 0.988 | locus YKL085W, strain MDH1 (second series), stronger effect = lower value 0.971 | locus YKL085W, strain MDH1, stronger effect = lower value 0.971 | locus YKL160W, strain elf1, stronger effect = lower value 1.04 | locus YKL190W, strain CNB1, stronger effect = lower value 0.991 | locus YKR001C, strain vps1, stronger effect = lower value 0.973 | locus YKR026C, strain gcn3, stronger effect = lower value 0.977 | locus YKR091W, strain srl3, stronger effect = lower value 0.973 | locus YLL001W, strain dnm1, stronger effect = lower value 0.999 | locus YLL026W, stronger effect = lower value 0.982 | locus YLL041C, strain sdh2, stronger effect = lower value 0.984 | locus YLR027C, strain aat2, stronger effect = lower value 0.987 | locus YLR039C, strain RIC1, stronger effect = lower value 1.04 | locus YLR058C, strain SHM2, stronger effect = lower value 1.02 | locus YLR102C, strain apc9, stronger effect = lower value 0.957 | [5] 1.04 | locus YLR221C, strain rsa3, stronger effect = lower value 1 | locus YLR258W, strain gsy2, stronger effect = lower value 0.963 | locus YLR262C, strain YPT6 (second series), stronger effect = lower value 1 | locus YLR262C, strain YPT6, stronger effect = lower value 1.04 | locus YLR268W, strain sec22, stronger effect = lower value 0.972 | locus YLR320W, strain mms22, stronger effect = lower value 0.989 | locus YLR330W, strain CHS5, stronger effect = lower value 0.984 | locus YLR342W, strain FKS1 (second series), stronger effect = lower value 1.03 | locus YLR342W, strain FKS1, stronger effect = lower value 0.959 | locus YLR357W, strain rsc2, stronger effect = lower value 0.963 | locus YLR370C, strain arc18, stronger effect = lower value 0.976 | locus YLR371W, strain rom2, stronger effect = lower value 0.968 | locus YLR384C, strain iki3, stronger effect = lower value 0.981 | locus YLR418C, strain cdc73, stronger effect = lower value 1.02 | locus YML016C, strain PPZ1, stronger effect = lower value 0.999 | locus YML032C, strain rad52, stronger effect = lower value 1 | locus YML120C, strain ndi1, stronger effect = lower value 0.987 | locus YML124C, strain tub3, stronger effect = lower value 0.973 | locus YMR058W, strain fet3, stronger effect = lower value 0.966 | locus YMR078C, strain ctf18, stronger effect = lower value 0.975 | locus YMR125W, strain sto1, stronger effect = lower value 0.914 | locus YMR129W, stronger effect = lower value 0.965 | locus YMR205C, strain PFK2, stronger effect = lower value 0.932 | locus YMR223W, strain ubp8, stronger effect = lower value 0.988 | locus YMR231W, strain pep5, stronger effect = lower value 0.968 | [6] 1.01 | [7] 1.24 | locus YNL067W, strain RPL9B, stronger effect = lower value 1.05 | locus YNL071W, strain lat1, stronger effect = lower value 0.977 | locus YNL153C, strain GIM3, stronger effect = lower value 1.05 | [8] 0.971 | locus YNL209W, strain ssb2, stronger effect = lower value 0.977 | locus YNL233W, strain BNI4, stronger effect = lower value 1.07 | locus YNL248C, strain rpa49, stronger effect = lower value 1.01 | locus YNL250W, strain rad50, stronger effect = lower value 0.965 | locus YNL271C, strain bni1, stronger effect = lower value 0.973 | locus YNL298W, strain CLA4, stronger effect = lower value 0.99 | locus YNL307C, strain MCK1, stronger effect = lower value 0.988 | locus YNL322C, strain KRE1 (second series), stronger effect = lower value 0.973 | locus YNL322C, strain KRE1, stronger effect = lower value 0.998 | locus YNR049C, strain mso1, stronger effect = lower value 0.966 | locus YNR052C, strain pop2, stronger effect = lower value 0.972 | locus YOL006C, strain TOP1, stronger effect = lower value 1.06 | locus YOL012C, strain htz1 1.34 | locus YOL147C, strain pex11, stronger effect = lower value 0.989 | locus YOR001W, strain rrp6, stronger effect = lower value 1.01 | locus YOR061W, strain CKA2, stronger effect = lower value 1.01 | locus YOR069W, strain VPS5, stronger effect = lower value 0.992 | locus YOR070C, strain gyp1, stronger effect = lower value 0.985 | locus YOR080W, strain dia2, stronger effect = lower value 0.965 | locus YOR083W, strain WHI5, stronger effect = lower value 1.05 | locus YOR106W, strain vam3, stronger effect = lower value 1.01 | locus YOR136W, strain idh2, stronger effect = lower value 0.979 | locus YOR144C, strain elg1, stronger effect = lower value 1 | locus YOR184W, strain ser1, stronger effect = lower value 0.963 | [9] 0.954 | locus YOR265W, strain rbl2, stronger effect = lower value 0.986 | locus YOR270C, strain vph1, stronger effect = lower value 0.975 | locus YOR290C, strain snf2, stronger effect = lower value 0.925 | locus YOR316C, strain cot1, stronger effect = lower value 0.974 | locus YPL051W, strain arl3, stronger effect = lower value 1 | locus YPL055C, strain LGE1, stronger effect = lower value 1.06 | locus YPL078C, strain atp4, stronger effect = lower value 1 | locus YPL106C, strain sse1, stronger effect = lower value 0.972 | locus YPL240C, strain hsp82, stronger effect = lower value 0.997 | [10] 0.998 | [11] 0.975 | locus YPR119W, strain clb2, stronger effect = lower value 0.96 | locus YPR141C, strain kar3, stronger effect = lower value 0.969 | locus YPR163C, strain tif3, stronger effect = lower value 0.992 | locus YPR167C, strain met16, stronger effect = lower value 0.941 | strain wtn01, stronger effect = lower value 0.979

From PubChem BioAssay AID1159580 (chemical genetic matrix, 2015)
